Laboratory results: PubChem BioAssay (NCATS)
Values without a mark were called inactive. Records with an inconclusive call do not appear. A call without a number means that no potency is given here. Activity calls are given as the source filed them. The call rests on the fitted dose curve; in most records, active means well fitted curve in the direction sought with a large enough effect; inconclusive means small, poorly fitted or top-dose-only effect, or another doubt; inactive means no such curve, though single readings can be large; an effect the other way counts as inactive or inconclusive.

Columns and labels:
[1] = Cellular Toxicity (caspase-3) Mesangial (AID 660); details: mesangial cells, normalized: DMSO 0%, 100 µM tamoxifen 100%; at 91.7 µM (top of the series);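 further: combined caspase 3 and 7 activity read by Caspase-Glo luminescence; cells exposed to compound for 16 h before the caspase read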
Summary of the method: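 Caspase 3/7 activation measured by Caspase-Glo 3/7 luminescence (20 min, room temperature) following 16 h exposure of mesangial cells (1000/well); AC50 from Hill-equation fit, normalized to DMSO and 100 uM tamoxifen.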

[2] = Cellular Toxicity (caspase-3) SK-N-SH (AID 661);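 further: cells exposed to compound for 16 hours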
Summary of the method: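 Caspase 3/7 activation was read by luminogenic substrate cleavage after 16 hour treatment of SK-N-SH cells. Signal was scaled between DMSO and 10 uM staurosporine, and concentration-response data were fitted with the Hill equation for AC50.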

[3] = Cellular Toxicity (caspase-3) Hek293 (AID 664); details: HEK293 caspase-3 activation, DMSO = 0%, 100 µM tamoxifen = 100%; at 92.2 µM (top of the series);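 further: cells exposed to compound for 16 h at 37 °C before readout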
Summary of the method: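 Concentration-response qHTS: caspase 3/7 activation measured by luminescent aminoluciferin substrate cleavage after 16 h compound exposure of Hek 293 cells. AC50 from Hill equation, with DMSO as basal and 100 uM tamoxifen as 100%.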

[4] = Cellular Toxicity (caspase-3) N2a (AID 665);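 further: compound exposure lasted 16 h at 37 °C before readout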
Summary of the method: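 Caspase-3/7 activation measured as luminescence from Caspase-Glo reagent (1 h, room temperature) after 16 h compound exposure of mouse N2a cells. AC50 values from Hill-equation concentration-response, scaled between DMSO and 10 uM staurosporine.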

[5] = Cellular Toxicity (caspase-3) NIH 3T3 (AID 666);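 further: caspase signal read after 16 h compound exposure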
Summary of the method: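 Caspase-Glo 3/7 luminescence reported caspase activation in 1000 NIH 3T3 cells/well after 16 h compound exposure at 37 C. DMSO set basal and 100 uM tamoxifen set 100% stimulation; concentration-response modeled with the Hill equation for AC50.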

[6] = target: Cytochrome P450 3A4 (Homo sapiens) (UniProt P08684); assay: qHTS Assay for Activators of Cytochrome P450 3A4 (AID 885); further: nearly all actives have a fitted effect of over 65% in size
Summary of the method: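 CYP3A4 activity: Luciferin-PPXE O-dealkylation, 25uM substrate, 200mM KPO4, RT throughout. Read-out is luciferase luminescence; higher values reflect activation.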

[7] = Cell Viability - LYMP2-001 (AID 921); further: nearly all actives have a fitted effect of over 70% in size
Summary of the method: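 Steps: seed 2500 lymphoblastoid cells/well; 5 hr, 37 C; add compound; 24 hr, 37 C; CellTiter-Glo reagent, 30 min room temperature; read luminescence. Concentration-response modeled by Hill equation for AC50.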

[8] = MultiTox-Fluor Cytotoxicity Assay - LYMP1-001 - Dead Cells (AID 946)
Summary of the method: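 AC50 from Hill fit of concentration-response; data normalized to DMSO (basal) and 15 uM tetraoctylammonium bromide (100%). LYMP1-001 lymphoblastoid cells, 2500/well, 16 hr compound at 37 C; dead-cell protease fluorescence, Ex/Em 485/520.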

[9] = MultiTox-Fluor Cytotoxicity Assay - LYMP1-001 - Live Cells (AID 947)
[10] = Cell Viability - LYMP1-002 - Assay at 16 hr (AID 948)
Summary of the method: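 Seed 2500 LYMP1-002 cells per well in complete medium and hold 5 hr at 37 C. Add compound across a concentration series and incubate 16 hr at 37 C. Add CellTiter-Glo, wait 30 min at room temperature, read luminescence.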

[11] = MultiTox-Fluor Cytotoxicity Assay - LYMP1-002 - Live Cells (AID 955);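 further: cells exposed to compound for 16 hours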
Summary of the method: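 After 16 h compound exposure at 37 C, live LYMP1-002 lymphoblastoid cells (2500/well) were quantified by cleavage of cell-permeant GF-AFC substrate, read at 405/510 nm after 60 min. Concentration-response fitted with Hill equation for AC50.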

[12] = MultiTox-Fluor Cytotoxicity Assay - LYMP1-002 - Dead Cells (AID 960); further: nearly all actives have a fitted effect of over 60% in size
Summary of the method: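 Dead-cell fluorescence (Ex/Em 485/520) after 16 h compound exposure at 37 C of LYMP1-002 lymphoblastoid cells in complete medium; AC50 by Hill equation, with data scaled between DMSO and 15 uM tetraoctylammonium bromide.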

[13] = MultiTox-Fluor Cytotoxicity Assay - LYMP1-003 - Dead Cells (AID 961); further: nearly all actives have a fitted effect of over 70% in size
Summary of the method: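 Human lymphoblastoid LYMP1-003 cells (2500/well) were treated with compounds for 16 hr at 37 C in complete medium. Dead-cell protease release was read by bis-AAF-R110 fluorescence (Ex/Em 485/520). AC50 came from Hill fits, normalized to DMSO and 15 uM tetraoctylammonium bromide.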

[14] = MultiTox-Fluor Cytotoxicity Assay - LYMP1-003 - Live Cells (AID 962);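 further: cells exposed to compound for 16 hours at 37 °C; cytotoxic hits lower the live-cell protease signal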
Summary of the method: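 Live-cell protease activity (GF-AFC substrate, 405/510 nm, 60 min at room temperature) after 16 h, 37 C compound exposure of human lymphoblastoid LYMP1-003 cells; concentration-response fitted to the Hill equation for AC50.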

[15] = Cell Viability - LYMP1-003 - Assay at 24 hr (AID 963)
Summary of the method: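 Concentration-response qHTS: ATP loss measured by CellTiter-Glo luminescence after 24 h compound exposure at 37 C. Cells were LYMP1-003 human lymphoblastoid, 2500 per well. AC50 derived via standard Hill equation modeling.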

[16] = Cell Viability - LYMP1-003 - Assay at 40 hr (AID 964); further: nearly all actives have a fitted effect of over 60% in size
Summary of the method: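 Viability is taken as cellular ATP, read by CellTiter-Glo luminescence after 40 h of compound exposure at 37 C. Cells: human lymphoblastoid line LYMP1-003 at 2500/well; AC50 values derived by Hill-equation fitting of concentration-response data.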

[17] = Cellular Toxicity (caspase-3) Renal Proximal Tubule (AID 667); details: Potency: caspase-3 activation;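 further: cells exposed to compound for 16 hours at 37 °C before detection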
Summary of the method: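 AC50 derived by standard Hill fit of concentration-response data, normalized between DMSO basal and 10 uM staurosporine as 100% stimulation. Cells: primary rat kidney proximal tubule, 16 h treatment at 37 °C.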

[18] = target: Cytochrome P450 3A4 (Homo sapiens) (UniProt P08684); assay: qHTS Assay for Inhibitors and Substrates of Cytochrome P450 3A4 (AID 884); further: nearly all actives have a fitted effect of over 50% in size
Summary of the method: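 Luminescent readout of luciferin produced by CYP3A4 (20 nM) dealkylation of Luciferin-PPXE, 25 uM (its KM). NADPH-driven reaction ran 60 min at RT after 10 min compound preincubation; data scaled to 57 uM ketoconazole as 100% inhibition.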

[19] = Cell Viability - LYMP2-003 (AID 965);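 further: cells exposed to compounds for 24 h before reading; nearly all actives have a fitted effect of over 50% in size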; further: potency means the concentration at half of the fitted maximal effect
Summary of the method: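 Seed 2500 lymphoblastoid cells/well; incubate 5 hr, 37 C; add compounds; incubate 24 hr, 37 C; add CellTiter-Glo, 30 min RT; read luminescence. AC50 from Hill fit.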

Chain of Cytochrome P450 3A4 (Homo sapiens) (P08684 whole entry, looked up): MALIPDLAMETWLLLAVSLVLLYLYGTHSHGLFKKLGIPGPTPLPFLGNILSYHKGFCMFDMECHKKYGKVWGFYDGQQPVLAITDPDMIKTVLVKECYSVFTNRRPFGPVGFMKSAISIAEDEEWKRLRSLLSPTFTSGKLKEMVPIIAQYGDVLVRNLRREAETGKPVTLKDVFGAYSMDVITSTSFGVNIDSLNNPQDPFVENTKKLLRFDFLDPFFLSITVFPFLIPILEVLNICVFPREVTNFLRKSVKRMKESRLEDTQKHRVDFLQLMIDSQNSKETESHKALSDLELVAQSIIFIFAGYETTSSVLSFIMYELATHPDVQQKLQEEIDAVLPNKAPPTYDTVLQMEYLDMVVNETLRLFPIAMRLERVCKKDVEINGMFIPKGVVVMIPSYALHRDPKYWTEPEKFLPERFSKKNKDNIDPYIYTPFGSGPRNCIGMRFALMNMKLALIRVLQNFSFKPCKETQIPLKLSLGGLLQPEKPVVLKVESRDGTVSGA

SMILES	caspase-3 activation [1]	outcome [2]	caspase-3 activation [3]	outcome [4]	outcome [5]	outcome [6]	Potency [7]	outcome [8]	outcome [9]	outcome [10]	outcome [11]	outcome [12]	Potency [13]	Potency [14]	Potency [15]	Potency [16]	Potency [17]	Potency [18]	Potency [19]
Cc1ccc(Cl)cc1N	-0.617%	inactive	-3.36%	inactive	inactive	inactive	inactive	inactive	inactive	inactive	inactive	inactive	inactive	inactive	inactive	inactive			
CC(=O)CCc1ccccc1	-0.0155%	inactive	0.352%	inactive	inactive		inactive	inactive	inactive	inactive	inactive	inactive	inactive	inactive	inactive	inactive	inactive	inactive	inactive
O=Nc1ccc(NO)cc1	0.317%	inactive	11.4%	inactive	inactive			inactive		inactive	inactive	inactive	inactive		inactive	inactive	inactive	inactive	50.1 µM (active)
CC(C)Cc1nccs1	1.49%	inactive	2.01%	inactive	inactive		inactive	inactive	inactive	inactive	inactive	inactive	inactive	inactive		inactive	inactive	inactive	inactive
CCCCCCCCC	-0.687%	inactive	-2.1%	inactive	inactive		inactive	inactive		inactive	inactive	inactive	inactive	inactive	inactive	inactive	inactive	inactive	inactive
CC(=O)c1ccccn1	0.864%	inactive	0.0845%	inactive	inactive		inactive	inactive		inactive	inactive	inactive	inactive	inactive	inactive	inactive	inactive	inactive	inactive
O=[N+]([O-])c1ccc(CCO)cc1	-1.2%	inactive	-3.11%	inactive	inactive			inactive	inactive	inactive	inactive	inactive	inactive	inactive	inactive		inactive	inactive	inactive
Nc1cc(Cl)c([N+](=O)[O-])cc1O	-0.0539%	inactive	5.51%	inactive	inactive	inactive	inactive	inactive	inactive	inactive	inactive	inactive	inactive	inactive	inactive		inactive		inactive
CC(C)(C)OC=O	1.35%	inactive	-1.63%	inactive	inactive			inactive	inactive	inactive	inactive	inactive	inactive	inactive	inactive	inactive			inactive
Nc1c(Cl)cc(Cl)cc1Cl	0.75%	inactive	-0.377%	inactive	inactive		inactive	inactive	inactive	inactive	inactive		inactive	inactive	inactive	inactive	inactive	inactive	inactive
CC=C(Cl)Cl	-0.275%	inactive	0.136%	inactive	inactive			inactive		inactive	inactive	inactive	inactive	inactive		inactive	inactive	inactive	inactive
CCC(C)(C)C(=O)O	0.0755%	inactive	1.52%	inactive	inactive		inactive	inactive	inactive	inactive	inactive	inactive	inactive	inactive	inactive	inactive	inactive	inactive	inactive
